# The supplement of paper PMC10646978
# ± gives the standard deviation.
# Assays:
# Conditions in all cases: modulator concentration 10 µM
# [1] = tested on: RAW-Dual (murine macrophage reporter line); assay: NF-kB reporter (SEAP) activity fold change vs agonist alone; higher = enhanced NF-kB activity
# Outline: (§1)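 Overnight stimulation with a PRR agonist followed pre-incubation for 1 hour at 37 °C with compound at 10 μM final. This was done in RAW-Dual murine macrophage reporter cells seeded at 50 000 per well in 384-well plates. NF-κB (SEAP, QUANTI-Blue absorbance at 620 nm) and IRF (Lucia luciferase, QUANTI-Luc luminescence) were read from the supernatant. Each reporter's fold change relative to the mean agonist-only control on the same plate was averaged over replicate plates.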
# [2] = tested on: RAW-Dual (murine macrophage reporter line); assay: IRF reporter (Lucia luciferase) activity fold change vs agonist alone; higher = enhanced IRF activity
# Outline: as §1
# [3] = tested on: RAW-Dual (murine macrophage reporter line); assay: viability score (confluency relative to resting cells, overnight) (fraction); higher = more viable, active = viable (0.7 or more)
# Outline: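 Overnight exposure to 10 μM final compound was carried out on RAW-Dual macrophages in 384-well plates. IncuCyte software generated two confluency masks over all wells imaged with IncuCyte. The viability score gives confluency in relation to resting cells. A compound met the cutoff if each mask exceeded 70% of resting cells.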
# [4] = agonist: CpG ODN 1826 0.5 ug/mL
Compound,"NF-kB reporter [1, 4]",NF-kB reporter ([1]; agonist: LPS 0.1 ug/mL),NF-kB reporter ([1]; agonist: MPLA […]),IRF reporter ([2]; agonist: 3'3'-cGAMP 10 ug/mL),IRF reporter ([2]; agonist: LPS 0.1 ug/mL),IRF reporter ([2]; agonist: MPLA […]),viability score [3]
c1ccc2[nH]c(-c3cscn3)nc2c1,1.14 ± 0.16,1.16 ± 0.21,0.915 ± 0.055,0.81 ± 0.037,1.17 ± 0.17,1.04 ± 0.13,0.995 (active)
Cl.c1ccc(CC2=NCCN2)cc1,0.999 ± 0.14,1.08 ± 0.17,0.923 ± 0.051,0.887 ± 0.027,1.17 ± 0.22,1.13 ± 0.1,0.993 (active)
CC(=O)C1CCC2C3CC=C4CC(O)CCC4(C)C3CCC12C (stereo not given),1.19 ± 0.29,1.1 ± 0.12,1.13 ± 0.074,0.887 ± 0.03,1.28 ± 0.16,1.32 ± 0.16,0.986 (active)
O=C(c1ccc(Cl)cc1)N(c1ccccc1)C1C=CS(=O)(=O)C1 (stereo not given),0.99 ± 0.056,0.83 ± 0.051,0.823 ± 0.049,0.814 ± 0.031,1.1 ± 0.14,1.08 ± 0.2,0.981 (active)
COC(=O)C1=C(C)NC(C)=C(C(=O)OC)C1c1ccc(-c2ccc(Cl)cc2Cl)o1,1.01 ± 0.081,0.943 ± 0.064,0.922 ± 0.092,0.872 ± 0.022,1.23 ± 0.11,1.22 ± 0.22,1.02 (active)
COc1cccc2c1C(=O)c1c(O)c3c(c(O)c1C2=O)C[C@@](O)(C(=O)CO)C[C@@H]3O[C@@H]1C[C@H](N)[C@@H](O)[C@H](C)O1 [Prestw-1752],0.219 ± 0.025,0.0896 ± 0.013,0.169 ± 0.016,0.264 ± 0.011,0.185 ± 0.05,0.33 ± 0.053,0.458 (inactive)
CCCCCCCCc1ccc(CCC(N)(CO)CO)cc1.Cl,0.687 ± 0.18,0.685 ± 0.047,1.55 ± 0.2,0.172 ± 0.019,0.673 ± 0.072,0.615 ± 0.15,0.513 (inactive)
CCCCOc1cc(C(=O)NCCN(CC)CC)c2ccccc2n1.Cl,0.759 ± 0.17,1.04 ± 0.18,1.04 ± 0.067,0.776 ± 0.039,1.41 ± 0.41,1.82 ± 0.14,0.93 (active)
OCC1OC(Oc2ccc(O)cc2)C(O)C(O)C1O (stereo not given),1.23 ± 0.3,0.965 ± 0.069,1.02 ± 0.08,0.891 ± 0.049,1.14 ± 0.2,1.2 ± 0.11,1 (active)
O=[N+]([O-])c1ccccc1S(=O)(=O)NCc1ccc2c(c1)OCO2,1 ± 0.088,0.988 ± 0.075,0.937 ± 0.092,0.89 ± 0.028,1.05 ± 0.14,1.09 ± 0.2,1.03 (active)
Cn1cnc2cc(NCc3nc4ccccc4n3C)ccc21,0.818 ± 0.065,1.03 ± 0.078,1.01 ± 0.039,0.955 ± 0.17,1.03 ± 0.15,1.03 ± 0.24,1 (active)
COc1cc2c3cc1Oc1cc(ccc1O)OC1c4c(cc(OC)c(O)c4Oc4ccc(cc4)CC3N(C)CC2)CCN1C (stereo not given),0.191 ± 0.011,1.05 ± 0.064,1.03 ± 0.084,0.793 ± 0.034,1.47 ± 0.23,1.34 ± 0.13,0.995 (active)
N#Cc1c(NC(=O)c2cccc3ccccc23)sc2c1CCCC2,1.67 ± 0.13,0.863 ± 0.073,1.14 ± 0.12,0.616 ± 0.019,1.35 ± 0.18,1.48 ± 0.23,0.879 (active)
O=c1c2ccccc2n(Cc2nc(-c3ccc(F)c(F)c3)no2)c(=O)n1C1CC1,0.84 ± 0.076,1.21 ± 0.096,0.923 ± 0.11,0.995 ± 0.074,1.04 ± 0.074,1.07 ± 0.15,0.971 (active)
CN(C)CCOC1=Cc2ccccc2Sc2ccc(Cl)cc21 [Prestw-1368],0.965 ± 0.077,0.97 ± 0.094,1.11 ± 0.039,0.772 ± 0.031,0.895 ± 0.061,0.761 ± 0.099,0.994 (active)
